Assay outcomes: PubChem, National Center for Advancing Translational Sciences (NCATS)
This is a sample that favours compounds with a hit; in the whole collection about 0.97% have one here.
PI4K2A inh: inhibitors of human PI4K2A | purified PI4K2A, ADP-Glo luminescence, 1 h; hits give low values | activity change, negative = inhibition, % at 76.9 µM | actives 0.13% (n = 420,000); in the data active = activity change below about -50%; inconclusive = mostly about -30% to -49%
Target sequence (Q9BTU6 whole entry, looked up): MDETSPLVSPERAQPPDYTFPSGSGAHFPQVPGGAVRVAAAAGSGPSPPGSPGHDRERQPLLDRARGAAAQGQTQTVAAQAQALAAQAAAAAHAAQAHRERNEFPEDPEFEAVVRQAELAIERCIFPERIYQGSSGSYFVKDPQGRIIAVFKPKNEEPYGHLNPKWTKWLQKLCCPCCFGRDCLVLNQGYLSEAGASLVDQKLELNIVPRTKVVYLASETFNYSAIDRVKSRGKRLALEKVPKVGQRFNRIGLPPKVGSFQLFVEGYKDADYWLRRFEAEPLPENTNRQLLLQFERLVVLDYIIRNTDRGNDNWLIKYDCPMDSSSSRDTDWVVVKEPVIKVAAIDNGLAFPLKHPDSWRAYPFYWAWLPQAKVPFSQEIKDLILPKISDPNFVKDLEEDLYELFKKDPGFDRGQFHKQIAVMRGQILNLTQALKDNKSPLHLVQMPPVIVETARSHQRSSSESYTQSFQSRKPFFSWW
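In this quantitative HTS, ADP production by PI4K2A was quantified luminescently after 1 h at ambient temperature; 100 microM adenosine served as plate-quality control.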
Eya2 inh: blocks the phosphatase activity of human Eya2; recombinant Eya2, OMFP fluorescence dephosphorylation (OMFP is methylfluorescein phosphate); actives 0.006% (n = 330,000); Potency, µM (series often up to 76.9 µM), most hits filed as inhibitors; active = well fitted inhibition curve with a large enough effect; inconclusive = small, poorly fitted or top-dose-only effect, or effect the other way
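Eya2 protein (added as 0.2 uM solution) was preincubated with compound for 10 min at ambient temperature in 50 mM HEPES pH 7.5, 50 mM NaCl, 5 uM MgCl2, 0.05% BSA, 1 mM DTT. OMFP (added at 50 uM) then reacted 10 min; fluorescence read at 485/525 nm.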
CCT chaperon mod: changes cytosolic chaperonin activity; purified chaperonin ATPase assay, HTRF ADP detection, 30 min; activity change, % (no concentration beside the values), hits read low; actives 0.3% (n = 360,000); AID 651819; in the data active = activity change below about -30%
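Enzyme 40 or 20 nM (batch-dependent) in Tris pH 7.4/KCl/MgCl2/DTT; cpd 76 uM single point; ATP 10 uM; 30 min 37 °C; Transcreener ADP HTRF detection, 30 min RT; ratio 665/615.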
CtBP-E1A blk: inhibitors of CtBP/E1A interaction; AlphaScreen GST-E1A/His-CtBP binding, 1536-well; hits give low values; activity change, % (test concentration not listed); actives 0.49% (n = 340,000); AID 651724
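GST-E1A and His-tagged CtBP (125 nM each as 5X stock) were preincubated with pin-transferred compound for 2 h at 37 °C in the dark, then glutathione donor and nickel acceptor beads were added for 1 h before AlphaScreen reading.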
Six1-Eya2 blk: Six1/Eya2 interaction inhibition. AlphaScreen GST-Six1/His-Eya2 binding, biochemical; hits give low values. activity change, % (concentration not given with the values). actives 0.56% (n = 360,000)
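Six1/Eya2 binding was read as AlphaScreen signal after compounds were pinned into GST-Six1 plus His-tagged Eya2 (5X stock 250/500 nM) in pH 8.0 Tris/NaCl/TCEP buffer, beads added, then incubated 1 h, 37 C, dark.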
Hits are given with their value; – = inactive; ? = inconclusive; · = no result given. Cut-off read from the data, not from the text of the source, unless noted: active = activity change below about -65%; inconclusive = mostly about -30% to -63%; inactive = weaker than that.

SMILES | PI4K2A inh | Eya2 inh | CCT chaperon mod | CtBP-E1A blk | Six1-Eya2 blk
O=C(NCc1nc2ccccc2[nH]1)C1=C[C@H](c2ccc(Br)cc2)C[C@H](OCc2ccc(CO)cc2)O1 | – | – | -49.3 | – | –
CSC1=NSC2=NC(=O)/C(=C/c3coc4ccc(O)cc4c3=O)C(=N)N12 | – | ? | – | – | -67.0
COc1ccc(-n2c(=O)c3c(c4cc(OC)ccc4n3C)n(Cc3cc(C)ccc3C)c2=O)cc1 | – | · | · | · | ·
COC(=O)c1ccc(NC(C)=O)cc1OC | – | · | · | · | ·
O=C(Cn1nc(C(F)(F)F)c2c1CCCC2)Nc1ccc(Br)cc1 | – | · | · | · | ·
O=c1c2ccccc2cnn1-c1nc2ccccc2[nH]1 | -73 | – | – | – | –
O=C(N/N=C/c1cc(Br)c(O)c(Br)c1O)c1cccnc1 | – | – | – | · | -91
Nc1c2c(=O)[nH]c(O)cc2nn1-c1ccccc1 | – | · | – | -66 | –
O=C(/C=C/c1ccc(O)c(O)c1)O[C@@H]1C[C@@](OC(=O)/C=C/c2ccc(O)c(O)c2)(C(=O)O)C[C@@H](O)[C@@H]1O | – | · | · | · | ·
CN1CCN(C(c2ccc(C(F)(F)F)cc2)c2cc(Cl)c3cccnc3c2O)CC1 (configuration not stated) | · | – | · | · | ·
COc1cnc(-c2ccccn2)nc1Sc1ccc(Cl)cc1 | – | – | – | – | –
N#C/C(=C\c1coc2ccc(O)cc2c1=O)C(=O)Nc1nc2ccccc2s1 | – | ? | – | -87.1 | -74.7
O=C(CSc1nnc(-c2cccnc2)o1)Nc1ccc(F)cc1 | – | · | – | – | –
O=C(N/N=C/c1cc(Br)ccc1OC(=O)c1ccc(Br)cc1)c1ccncc1 | – | – | – | -91 | -79
Cc1ccc(-c2cc(C(=O)OC3CCOC3=O)c3ccccc3n2)c(C)c1 (configuration not stated) | – | – | – | – | –
Cc1cc2oc(C(=O)Nc3ccc(S(=O)(=O)N(C)c4ccccc4)cc3)cc(=O)c2cc1C | – | · | · | · | ·
O=c1nc(SCc2c(F)cccc2Cl)nc(-c2ccccc2)[nH]1 | – | – | -31.0 | – | –
O=C(Nc1cccc(O)c1)C(=O)Nc1ccccn1 | -64 | – | – | – | –
CC1OC1c1ccc(-c2ccc(C3OC3C)cc2)cc1 (configuration not stated) | – | · | – | -86 | –
Cc1nccn1CC(=O)N/N=C/c1ccccc1O | – | – | – | -96 | -81
COc1ccc(C(=O)NC(=S)NNC(=O)c2ccc3ccccc3n2)cc1 | – | – | – | -82 | -86
Cc1cccc(-c2nc(N3CCN(c4ccc(F)cc4)CC3)c3ccccc3n2)c1 | – | · | · | · | ·
CC(=O)NNC(=O)c1sc(=S)n2c1[nH]c(=O)c1sccc12 | – | – | – | ? | -65.3
O=C(N/N=C/c1cccc2ccccc12)c1ccncc1 | – | – | – | · | –
CC(C)Nc1nnc(SCC(=O)Nc2ccc3c(c2)C(=O)c2ccccc2C3=O)s1 | – | – | – | – | -74
SMILES | PI4K2A inh | Eya2 inh | CCT chaperon mod | CtBP-E1A blk | Six1-Eya2 blk
Cc1ccc(-n2cc(C(=O)OCc3ccc(Cl)cc3)c3ccccc3c2=O)cc1 | – | · | · | · | ·
Nc1c(SCCC(=O)O)ccc2c1C(=O)c1ccccc1C2=O | – | – | – | – | -67
COc1ccc(N(CC(=O)NCC2CCCO2)S(=O)(=O)c2c(C)noc2C)cc1 (configuration not stated) | – | – | -65 | – | –
CC(C)(C)NC(=O)CCN(/N=C/c1ccc([N+](=O)[O-])o1)C1=NS(=O)(=O)c2ccccc21 | – | – | – | -74 | -88
Cc1ccsc1/C=N/N=C/c1sccc1C | – | – | – | · | –
COc1ccc(N2C(=O)CSC23C(=O)N(Cc2ccc(C)cc2)c2ccccc23)cc1Cl (configuration not stated) | – | · | · | · | ·
CSc1ccccc1C(=O)Nc1nc2ccccc2[nH]1 | – | – | – | – | –
Cc1ccc(NC(=O)c2cnn3c(C(F)F)cc(-c4ccccc4)nc23)cc1F | – | · | · | · | ·
CN1CCN(C(=O)/C(=C/c2cn(S(=O)(=O)N(C)C)c3ccccc23)NC(=O)c2ccccc2)CC1 | – | – | -39 | – | –
COc1ccc(N(CC(=O)NCc2ccc(F)cc2)S(=O)(=O)c2c(C)noc2C)cc1 | – | – | – | – | –
c1ccc(-c2csc(Nc3ccccn3)n2)cc1 | – | – | – | – | –
Cc1ccc(C)c(Nc2ncnc(N)c2[N+](=O)[O-])c1 | – | – | -40.7 | – | –
Cc1cc(N/N=C/c2ccc(O)cc2O)nc(-n2nc(C)cc2C)n1 | – | – | – | -79.5 | -70.2
CC(NC(=O)OC(C)(C)C)C(=O)NC(CCC(=O)OCc1ccccc1)C(N)=O (configuration not stated) | – | – | -60.2 | – | –
CC(C)CC(=O)Nc1ccc2c(c1)oc1ccccc12 | – | – | -40.3 | – | –
O=C1C(=O)c2ccc(-c3ccccc3)cc2-c2ccccc21 | -63 | – | – | ? | ?
CCOc1ccc2nc(NC(=O)c3cccnc3)sc2c1 | – | – | – | – | –
O=C(NCc1cc(Br)cc(Br)c1OC(=O)c1ccccc1[N+](=O)[O-])c1ccccc1 | – | – | – | ? | -72.0
O=C(N/N=C/c1ccccc1)c1cc[n+]([O-])cc1 | – | – | – | – | –
CCc1ccccc1NC(=O)c1sc(-n2nc(C)c(Cc3ccc4c(c3)OCO4)c2C)nc1C | – | · | · | · | ·
O=C(CS)Nc1ccccc1 | – | · | · | · | ·
CCOc1ccc(-c2[nH]ncc2Oc2ccccc2OCC)c(O)c1 | – | – | -73 | – | –
COc1ccc(O)c(C(c2c(C)[nH][nH]c2=O)c2c(C)[nH][nH]c2=O)c1 | -62.0 | – | – | · | –
Cc1ccc(Cn2c(=O)c3cccnc3n(Cc3ccc(C)cc3)c2=O)cc1 | – | · | · | · | ·
O=C(Cn1[nH]c(=O)c2ccccc2c1=O)OCC(=O)c1ccc(Br)cc1 | – | – | – | – | –
CCCCOc1ccc(NC(=O)Cn2nnnc2-c2ccccc2F)cc1 | – | · | · | · | ·
Cc1ccc(-c2nc(CS(=O)CC(=O)N3CCN(c4ccc(Cl)cc4)CC3)c(C)o2)cc1 (configuration not stated) | – | · | · | · | ·
COc1ccc(OC)c(NC(=O)CCc2c(C)nc3c(c(C)nn3C(C)(C)C)c2C)c1 | – | · | · | · | ·
COc1ccc(C2=Nn3c(nnc3-c3cccnc3)SC2)cc1OC | – | – | – | -76.7 | -69.0
CN(C)c1ccc(-c2[nH][nH]c(=O)c2NC(=O)c2ccc3ccccc3n2)cc1 | -65.1 | · | – | – | –
